{"source": "the supplement of paper PMC6124720", "note": "Structures can show the parent of a compound that is named as a salt. Values without a mark were called inactive.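 Note: biolog Phenotype Microarray plates PM21–25, OD595 followed daily over 11 days, growth curves converted to index, mean of two independent experiments.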"}
{"tested_on": "Pseudogymnoascus destructans 20631-21", "experiment": "growth activity index (DuctApe, 0 = no growth, 9 = maximal growth) (index 0-9); higher = more fungal growth (less inhibition), active = 0 or less; extreme values may be limits of the assay", "conditions": "concentration level (1-4, increasing; Biolog proprietary): 1; temperature: 13 °C; YPD"}
{"compound": "OB(O)O", "note": "[Boric acid] (Biolog plate: PM22)", "growth activity index": 5.33}
{"compound": "[Cl][Pd][Cl]", "note": "[Palladium(II) Chloride] (Biolog plate: PM25)", "growth activity index": 4.33}
{"compound": "N=C(N)c1ccc(OCCCCCOc2ccc(C(=N)N)cc2)cc1", "note": "[Pentamidine Isethionate] (Biolog plate: PM24)", "growth activity index": 0.333}
{"compound": "NC(=O)NO", "note": "[Hydroxyurea] (Biolog plate: PM25)", "growth activity index": 1}
{"compound": "Nc1c2ccccc2nc2ccccc12", "note": "[9-Aminoacridine] (Biolog plate: PM24)", "growth activity index": 5}
{"compound": "Cc1cc(N)c2ccccc2[n+]1CCCCCCCCCC[n+]1c(C)cc(N)c2ccccc21", "note": "[Dequalinium chloride] (Biolog plate: PM23)", "growth activity index": 4}
{"compound": "NCC(=O)O", "note": "[Glycine hydrochloride] (Biolog plate: PM23)", "growth activity index": 5}
{"compound": "[F-].[Na+]", "note": "[Sodium Fluoride] (Biolog plate: PM24)", "growth activity index": 4.33}
{"compound": "[Cl][Cu][Cl]", "note": "[Cupric chloride] (Biolog plate: PM23)", "growth activity index": 4.33}
{"compound": "COc1ccc2cc3[n+](cc2c1OC)CCc1cc2c(cc1-3)OCO2", "note": "[Berberine Chloride] (Biolog plate: PM24)", "growth activity index": 4}
{"compound": "CCCCCCCCCCCCCCCCOP(=O)([O-])OCC[N+](C)(C)C", "note": "[Miltefosine] (Biolog plate: PM22)", "growth activity index": 5}
{"compound": "CN(C)C(=O)/N=N/C(=O)N(C)C", "note": "[Diamide] (Biolog plate: PM21)", "growth activity index": 5.75}
{"compound": "NC[C@@H]1O[C@H](O[C@H]2[C@@H](O)[C@H](O[C@@H]3[C@@H](O)[C@H](N)C[C@H](N)[C@H]3O[C@H]3O[C@H](CN)[C@@H](O)[C@H](O)[C@H]3N)O[C@@H]2CO)[C@H](N)[C@@H](O)[C@@H]1O", "note": "[Neomycin] (Biolog plate: PM21)", "growth activity index": 5.25}
{"compound": "O=S(=O)([O-])[O-].[Cu+2]", "note": "[Copper (II) sulfate] (Biolog plate: PM21)", "growth activity index": 6}
{"compound": "N.N.O=S(=O)(O)O", "note": "[Ammonium Sulfate] (Biolog plate: PM23)", "growth activity index": 4.33}
{"compound": "N[C@H](CO)C(=O)O", "note": "[D-Serine] (Biolog plate: PM22)", "growth activity index": 5}
{"compound": "CC(C)Cc1ccc(C(C)C(=O)O)cc1", "note": "(stereo not drawn) [Ibuprofen] (Biolog plate: PM25)", "growth activity index": 4.33}
{"compound": "O=NO", "note": "[Sodium Nitrite] (Biolog plate: PM23)", "growth activity index": 4.33}
{"compound": "O=C(O)CN(CCN(CC(=O)O)CC(=O)O)CC(=O)O", "note": "(Biolog plate: PM21)", "growth activity index": 5}
{"compound": "O=c1[nH]c(=O)n([C@H]2C[C@H](O)[C@@H](CO)O2)cc1F", "note": "[Fluorodeoxyuridine] (Biolog plate: PM25)", "growth activity index": 4.67}
{"compound": "[Cl-].[Li+]", "note": "[Lithium chloride] (Biolog plate: PM22)", "growth activity index": "0 (active)"}
{"compound": "[Na+].[O]=[V](=[O])[O-]", "note": "[Sodium metavanadate] (Biolog plate: PM22)", "growth activity index": 5}
{"compound": "O=C(O)CC(O)C(=O)O", "note": "(stereo not drawn) [Malic acid] (Biolog plate: PM25)", "growth activity index": 4}
{"compound": "c1ccc(-c2ccccn2)nc1", "note": "[2,2`-Dipyridyl] (Biolog plate: PM21)", "growth activity index": 5}
{"compound": "O=C(O)C(O)C(O)C(=O)O", "note": "(stereo not drawn) [Tartaric acid] (Biolog plate: PM25)", "growth activity index": 3.33}
{"compound": "COc1cc(/C=C/C(=O)O)ccc1O", "note": "[Ferulic acid] (Biolog plate: PM25)", "growth activity index": 1}
{"compound": "CCCCCCCCCCCC[N+](C)(C)C", "note": "[Dodecyltrimethyl ammonium bromide] (Biolog plate: PM21)", "growth activity index": 4.25}
{"compound": "NNC(=O)c1ccncc1", "note": "[Isoniazid] (Biolog plate: PM24)", "growth activity index": 5}
